Data reported in PubChem BioAssay (NCATS).
Records with an inconclusive call do not appear. Calls of active or inactive are those of the source. Calls follow the shape of the dose curve; as a rule, active = well fitted cell-killing curve with a large enough effect; inconclusive = small, poorly fitted or top-dose-only effect, or effect the other way; inactive = no such curve, though single readings can be large or run the other way.
Potency is read from the fitted curve at half-maximal effect.

Assay: Viability qHTS for spleen associated tyrosine kinase inhibitor (SYKi) drug resistant MV4-11 cells (AID 1963824); also: nearly all actives have a fitted effect of over 35% in size
Conditions: SYKi-resistant MV4-11 viability, CellTiter-Glo, 72 h; series mostly up to 45 µM; viability, % of control: at the top concentration
Procedure, shortened: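 SYK inhibitor-resistant MV4-11 AML cells, 500 per well, added to predispensed compounds and incubated 72 hr at 37 C, 5% CO2. Viability measured by CellTiter-Glo luminescence after 10 min at room temperature.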
With `CC(C)n1nc(-c2ccc(NC(=O)Nc3cccc(C(F)(F)F)c3)cc2)c2c(N)ncnc21` the “viability, % of control” value was 3.6% (inactive). For `Cc1cc(O)c(C(C)C)cc1O[C@@H]1O[C@H](CO)[C@@H](O)[C@H](O)[C@H]1O`, the “viability, % of control” value was 104% (inactive). In the case of `CO[C@H]1O[C@@H]2O[C@]3(C)CC[C@H]4[C@H](C)CC[C@@H]([C@H]1C)[C@@]24OO3`, the Potency is reported as 2910 nM (active). In the case of `CCCCNc1ncc2c(-c3ccc(S(=O)(=O)N4CCOCC4)cc3)nn(C3CCC(O)CC3)c2n1` (centres undefined), the Potency is reported as 29.1 nM (active). With `C=C1C[C@]23C[C@H]1CC[C@H]2[C@@]1(C)CCC[C@@]2(C)C(=O)O[C@@H]([C@@H]3O)[C@@H]12` the Potency was 1430 nM (active). In the case of `CC1(C)C[C@H]2C=C(C=O)[C@]3(C(=O)O)C[C@]3(C)[C@H]2C1`, the “viability, % of control” value is reported as 96.1% (inactive). In the case of `N#C/C(=C1/Nc2ccccc2S1)c1ccnc(OCc2ccc(CN3CCOCC3)cc2)n1`, the Potency is reported as 8330 nM (active). For `CC1=CC2=C(C)C(=O)[C@](C)(O)[C@H](O)C2=CO1`, the “viability, % of control” value was 66.3% (inactive). For `COC(=O)C1=CO[C@@H](O[C@@H]2O[C@H](CO)[C@@H](O)[C@H](O)[C@H]2O)[C@H]2[C@@H]1C=C[C@]21C=C([C@H](C)OC(=O)/C=C/c2ccc(O[C@@H]3O[C@H](CO)[C@@H](O)[C@H](O)[C@H]3O)cc2)C(=O)O1`, the “viability, % of control” value was 77.2% [at 17.3 µM] (inactive).
